p53 reactivator: qHTS assay for re-activators of p53 using a Luc reporter; H1299 p53-A138V BP100-luciferase reporter, luminescence, 24 h; Potency, µM (titrated, usually from 92.2 µM), without a hit: top-dose activity change, positive = activation, most hits filed as activators; 320,000 compounds, 0.063% hits; AID 504706, 2011; note: potency is the fitted concentration of half-maximal effect; % of control where 0% means no effect; nearly all actives have a fitted effect of over 45% in size
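p53-null H1299 cells stably carrying temperature-sensitive p53-A138V and a BP100-luciferase reporter were pinned with compounds (4-point, 1:5 series) and held 24 hrs at 37 deg C. Luminescence was read 10 min after detection reagent.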
GLP-1R inv ag: qHTS of GLP-1 Receptor Inverse Agonists (Inhibition Mode); Glucagon-like peptide 1 receptor (Homo sapiens), P43220; AID 624417, 2012; Potency, µM (doses to about 38.3 µM), for the others: at the top dose activity change, negative = inhibition, most hits filed as inhibitors; 410,000 compounds, 1.6% hits; HEK293 GLP-1R CRE-luciferase, luminescence, 24 h; GLP-1R form is constitutively active; note: potency is the fitted concentration of half-maximal effect; % is set by controls: 0 for no effect and ±100 for the full control effect; nearly all actives have a fitted effect of over 55% in size
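Inverse agonists were sought by their lowering of basal cAMP reporter luciferase output in HEK293 cells stably carrying constitutively active human GLP-1R, after 24 h compound treatment.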
GLP1R ag: qHTS of GLP-1 Receptor Agonists. Glucagon-like peptide 1 receptor (Homo sapiens), P43220. HEK293 GLP-1R CRE-luciferase, luminescence, 4-6 h; cells express a hypersensitive GLP-1R form. Potency, µM (top dose mostly 45.6 µM), inactives show at the highest dose activation, usual class: activators. 380,000 compounds, 0.007% hits. AID 624172, 2012; note: potency is the fitted concentration of half-maximal effect; % of control where 0% means no effect
GLP1R cytotox: qHTS of GLP-1 Receptor Inverse Agonists: Cytotox Screen; HEK293 cAMP-luciferase reporter cells, luminescence, 24 h; Potency, µM (doses to about 38.3 µM), inactives show at the highest dose activity change, negative = inhibition, actives largely listed as inhibitors; 410,000 compounds, 0.13% hits; AID 624418, 2012;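 note: loss of luciferase light is scored as toxicity; potency is the fitted concentration of half-maximal effect; % is set by controls: 0 for no effect and ±100 for the full control effect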
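Seeding density was 200 cells/uL; after overnight-length (12 h) culture, 23 nL compounds went on for 24 h at 37 °C. Readout used a luciferase detection reagent, luminescence taken after 12 min at room temperature.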
ClpP mod: qHTS Assay for Activators of ClpP; ATP-dependent Clp protease proteolytic subunit (Bacillus subtilis (strain 168)), P80244; purified B. subtilis ClpP, FRET peptide cleavage, 20 min; Potency, µM (titrated, usually from 57.5 µM), for the others: at the top dose activity change, negative = active; 340,000 compounds, 1.9% hits; AID 651965, 2013; active = well fitted falling curve with a large enough effect; inconclusive = small, poorly fitted or top-dose-only effect; inactive = no such curve, though single readings can be large or run the other way; note: potency is the fitted concentration of half-maximal effect; the source files actives as falling curves though it sought activators and does not explain the sign; nearly all actives have a fitted effect of over 65% in size
Target sequence (P80244 whole entry, looked up): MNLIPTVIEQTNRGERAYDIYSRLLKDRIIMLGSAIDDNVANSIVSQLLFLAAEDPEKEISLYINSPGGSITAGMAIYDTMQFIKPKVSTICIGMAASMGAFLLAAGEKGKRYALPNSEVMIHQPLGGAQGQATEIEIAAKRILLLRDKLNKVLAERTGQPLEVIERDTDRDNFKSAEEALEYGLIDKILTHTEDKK
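Purified B. subtilis ClpP, 10 microg/mL final in Tris/HCl pH8 with KCl, BSA, glycerol and Tween-20, cleaved an Abz/nitrotyrosine-quenched decapeptide. Fluorescence (ex 320, em 430) was read at 0 and 20 min at room temperature. Delta was normalized to 5.8 microM ADEP and DMSO/no-enzyme controls.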
LDHA inh: qHTS assay for inhibitors of human lactate dehydrogenase | L-lactate dehydrogenase A chain (Homo sapiens), P00338 | purified LDHA, NADH/diaphorase-resazurin fluorescence; hits give low values | activity change, % (values are at about 110 or 230 µM) | 480,000 compounds, 0.15% hits | AID 1347041, 2019; in the data active = activity change below about -30%; inconclusive = mostly about -25% to -30%;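 note: plate controls were DMSO wells for no effect and wells without enzyme for full effect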
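Human LDH5 at 2 nM final in Tris HCl pH 7.4 with 0.06 mM NADH and 0.2 mM pyruvate, reacted 5 minutes at room temperature. Remaining NADH coupled via diaphorase/resazurin; resorufin fluorescence read at 0 and 20 minutes, normalized to enzyme-free and DMSO wells.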
* = called active by the depositor. A selection: hits, their analogues and other compounds. The true share with any hit is near 2.9%. Unless noted, calls come from the whole dose curve; as a rule, active = well fitted curve in the direction sought with a large enough effect; inconclusive = small, poorly fitted or top-dose-only effect, or another doubt; inactive = no such curve, though single readings can be large; an effect the other way counts as inactive or inconclusive.

How did Cc1ccccc1N(CC(=O)N/N=C/c1ccc(N(C)C)cc1)C(=O)c1ccccc1 do in these assays?
p53 reactivator: 23.1%; GLP-1R inv ag: inconclusive; GLP1R ag: 1.3%; GLP1R cytotox: -12.7%; ClpP mod: 35.5µM*; LDHA inh: 0.0

How did Cc1ccccc1C(=O)NC1(C(F)(F)F)N=C(c2ccccc2)N(C2CCCCC2)C1=O (centres undefined) do in these assays?
GLP-1R inv ag: inconclusive; GLP1R ag: -3.1%; GLP1R cytotox: 2.4%; ClpP mod: 1.8%; LDHA inh: 1.1

What do the screens show for `O=C(c1ccc(OC2CCN(C/C=C/c3ccc(F)cc3)CC2)cc1)N1CCCC1`?
p53 reactivator: -4.5%; GLP-1R inv ag: 3.16µM*; GLP1R ag: 4.2%; GLP1R cytotox: -22.2%; ClpP mod: -1.2%; LDHA inh: -5.2

Results for O=C(COC(=O)c1ccccc1NCCO)NCCc1ccccc1 ?
p53 reactivator: 17.8%; GLP-1R inv ag: 8.0%; GLP1R ag: 15.1%; GLP1R cytotox: -9.3%; ClpP mod: 14.1µM*; LDHA inh: -2.8

How did Cc1ccc(CN2C(=O)CCC2C(=O)NCc2ccc3c(c2)OCO3)cc1 (centres undefined) do in these assays?
p53 reactivator: 5.7%; GLP-1R inv ag: -2.7%; GLP1R ag: 1.7%; GLP1R cytotox: 8.0%; ClpP mod: -4.3%; LDHA inh: 1.0

Results for COc1cc(-c2nnc(SCC(=O)N3c4ccccc4Sc4ccccc43)o2)cc(OC)c1OC ?
p53 reactivator: 4.9%; GLP-1R inv ag: 1.26µM*; GLP1R ag: -3.4%; GLP1R cytotox: -14.5%; ClpP mod: -7.2%; LDHA inh: -4.5

Results for CC(=O)N1CCC2(CC1)CC(=O)c1cc(OCC(=O)NCc3ccco3)ccc1O2 ?
p53 reactivator: 0.6%; GLP-1R inv ag: 28.3%; GLP1R ag: -7.0%; GLP1R cytotox: 25.7%; ClpP mod: 11.2µM*; LDHA inh: -3.3

What do the screens show for `COc1ccccc1C(=O)Nc1ccc(C(=O)OCc2cc(=O)n3nc(C)sc3n2)cc1`?
GLP-1R inv ag: 8.8%; GLP1R cytotox: 4.2%; ClpP mod: -27.3%; LDHA inh: -3.8

Results for Cc1ccc(-c2nc3ccccc3[nH]2)s1 ?
p53 reactivator: 0.3%; GLP-1R inv ag: inconclusive; GLP1R ag: 0.6%; GLP1R cytotox: 0.2%; ClpP mod: -1.8%; LDHA inh: 3.1

How did CCOc1ccc2[nH]c(=O)c(CN(CCO)C(=O)c3ccc(Br)cc3)cc2c1 do in these assays?
p53 reactivator: 1.4%; GLP-1R inv ag: 14.7%; GLP1R ag: 23.8%; GLP1R cytotox: 4.3%; ClpP mod: 31.6µM*; LDHA inh: -5.1

What do the screens show for `C=CCCN(C(CC(C)C)C(=O)OC)S(=O)(=O)c1cc(Br)ccc1Br` (centres undefined)?
p53 reactivator: 2.4%; GLP-1R inv ag: 11.2µM*; GLP1R ag: -0.9%; GLP1R cytotox: 5.3%; ClpP mod: -2.8%; LDHA inh: 1.9

How did Cc1ccc2[nH]c(=O)c(CN(CCc3ccccc3)C(c3nnnn3Cc3ccco3)C(C)C)cc2c1 (centres undefined) do in these assays?
p53 reactivator: 0.6%; GLP-1R inv ag: inconclusive; GLP1R ag: 10.8%; GLP1R cytotox: 2.8%; LDHA inh: -4.8

What do the screens show for `CCc1ccc(CN2CCC(Oc3ccc(C(=O)N4CCCCC4)cc3)CC2)cc1`?
p53 reactivator: 1.2%; GLP-1R inv ag: inconclusive; GLP1R ag: 8.0%; GLP1R cytotox: inconclusive; ClpP mod: -0.6%; LDHA inh: -13.0

What do the screens show for `O=C(c1cccc(-c2ccco2)c1)N1CCCC(N2CCN(c3ccc(F)cc3)CC2)C1` (centres undefined)?
p53 reactivator: -5.8%; GLP-1R inv ag: 10µM*; GLP1R ag: -15.5%; GLP1R cytotox: -2.9%; ClpP mod: -2.6%; LDHA inh: -3.1
